Tests used:
Assay in all cases: PBM binding z-score (relative to random genomic background probes); higher = stronger binding; sequences stand for … in GC…GCGATTGACAGCGTAGAATGAAGG
[1] = test system: FXR:RXRa (NR concentration 270 nM, RXRa partner concentration 90 nM)
Outline: (§1)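 Custom Agilent 4×180K protein-binding microarrays carried double-stranded probes. Their 34-nt variable regions held direct-repeat seeds, single-nucleotide variants, half-site ablations and random human genomic background sequences. Arrays were incubated 1 h with ligand-free nuclear receptor dimers in PBS pH 7.4, 2% milk, 0.02% Triton X-100, 1 mM DTT, 0.2 mg/mL BSA and 0.4 mg/ml salmon testes DNA. Antibodies against each partner (one per run) detected binding, and scanned fluorescence was regression-normalized. Binding z-scores use random background probes as reference.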

[2] = test system: LXRa:RXRa (NR concentration 270 nM, RXRa partner concentration 90 nM)
Outline: as §1

[3] = test system: LXRa homodimer (NR concentration 270 nM)
Outline: as §1

[4] = test system: LXRb:RXRa (NR concentration 270 nM, RXRa partner concentration 90 nM)
Outline: as §1

[5] = test system: LXRb homodimer (NR concentration 270 nM)
Outline: as §1

[6] = test system: PPARa:RXRa (NR concentration 270 nM, RXRa partner concentration 90 nM)
Outline: as §1

[7] = test system: PPARg:RXRa (NR concentration 180 nM, RXRa partner concentration 90 nM)
Outline: as §1

[8] = test system: PPARg:RXRa 270nM:90nM, anti-RXR (NR concentration 270 nM, RXRa partner concentration 90 nM)
Outline: as §1

[9] = test system: PPARg:RXRa 30nM:10nM, anti-RXR (NR concentration 30 nM, RXRa partner concentration 10 nM)
Outline: as §1

[10] = test system: PPARg:RXRa 90nM:30nM, anti-RXR (NR concentration 90 nM, RXRa partner concentration 30 nM)
Outline: as §1

Sequence	PBM binding z-score [1]	PBM binding z-score [2]	PBM binding z-score [3]	PBM binding z-score [4]	PBM binding z-score [5]	PBM binding z-score [6]	PBM binding z-score [7]	PBM binding z-score [8]	PBM binding z-score [9]	PBM binding z-score [10]
TCTGTTAGGTCAACGATGGTCAGCTAATCTGCTA	4.02	3.8	0.814	2.6	1.88	3.76	2.17	3.13	3.15	3.12
CGAACTAGGTCATCCAAGACAGTGAATACATTGA	4.2	2.37	0.551	2.26	0.197	4.78	8.08	6.67	4.23	5.9
ACTAGCAGGCCAAGTCTGGGTCACTCAAACAAAG	0.226	0.263	0.0484	0.796	-1.12	2.38	0.901	1.28	0.18	0.56
ATCTCTAGGTAATAGTTCAGTGAATCCCGAGGAT	0.178	0.499	0.496	0.482	0.778	3.1	5.39	6.33	5.08	6.63
TCATATAGGTAAAAGGTGGAAGTCGGTGTGGTAA	0.924	0.974	0.29	1.22	0.619	3.71	6.89	7.1	6.28	7.79
CGAACTAGGTCAGAACAGGACAATGAAGGATGAT	1.42	1.2	0.0697	0.618	-0.134	3.06	5.27	4.32	1.93	3.26
TAGCCTAGGTCATTGGGCCAATATAGTACGCATC	4.69	3.66	1.13	2.95	0.235	4.38	4.57	4.16	1.53	3.46
TCTTGTAGATCAATAGAGGATAAGAAAGTGCGCT	0.574	0.33	-0.0873	-0.13	-0.142	0.415	0.389	1.46	2.75	2.25
TCATATAGGTAAAAGATGAAAGTCGGTGTGGTAA	0.736	1.17	-0.031	1.03	0.134	2.6	3.49	4.9	5.17	5.29
GGAAGGAGGGCAAAGTTGATAGCATCTGTCGACG	1.43	1.38	0.21	1.88	1.01	4.14	7.61	7.29	7.65	8.18
ACAGCCAGGTGAGTGAAGGTAACTCAGCTGGACG	0.0409	-0.362	-0.936	-0.925	-1.03	-0.248	0.164	-0.463	-0.822	-0.5
CGTCCAAGGTCAGCAGGTCAGTGTAAGCGACGTG	5.5	4.05	0.506	3.05	-0.03	4.91	4.14	4.68	1.12	3.01
TCATGTAGGTAAATGCTAGGTGAAAGTCCGATCT	0.737	0.46	0.144	0.503	0.151	1.33	0.723	2.1	2.88	2.6
TCTATTAGTTGAAGGGCAACCGACGAGTCCGTTT	0.607	1.21	0.32	0.682	0.453	0.751	0.154	2.11	3.61	2.69
GCTAGTTGGTCAGTAAAAGGTCACGCACCGGTCG	4.11	4.91	4.69	4.3	0.681	4.73	3.18	5.04	2.52	4.78
CGAACTAGTTCAGAACAGGACAGTGAAGGATGAT	0.0852	-0.165	-0.0634	-0.449	-0.667	-0.356	0.524	-0.523	-0.163	-0.675
CCTACTGGGCCAAAAAAGTCATTGATGCCGATAA	-0.316	-0.318	-0.289	-0.181	-0.774	0.404	0.271	0.686	-0.0301	0.41
TCGAGTGGGTTACCAATGGGGCATTCAGCTTTCT	-1.28	0.53	-0.905	0.75	-0.956	0.859	-0.273	0.677	0.872	0.607
CAAACTAGGTCCAGGTCAAAGTCGGTTTGTGCCA	2.21	2.36	1.47	1.98	0.0545	3.29	2.6	3.28	0.928	2.59
TCCATTAGTTGATTAGGGCAACCGAAACAGCGGA	0.464	0.43	0.384	0.197	0.366	0.857	0.199	2.15	3.94	2.76
CTACCAAGCTGAACAAGGTCGTTGATTACTATTC	0.51	0.731	0.686	1.31	-0.0286	0.706	-0.00663	0.00986	-0.206	-0.336
GCTGCTAGGTCAACTGCTGGTCAGCTAAAGCTCG	4.1	3.03	0.0225	1.95	-0.0517	3.53	2.54	2.94	0.291	1.66
GATCCAGGGTCAAGGCCAGAGTACGCGTATTGAT	6.77	4.23	-0.34	3.91	-0.536	5.78	5.86	5.78	2.2	4.41
